# According to paper PMC11006913:
# Residue numbers refer to the chain shown, from its start.
# Experiments:
# Assay in all cases: PBM; 200 nM protein, PBS
# Conditions in all cases: dsDNA, one strand shown
# SHOX [1] = molecular target: SHOX (Homo sapiens, UniProt O15266 103-189)
# ALX4 [2] = molecular target: ALX4 (Homo sapiens, UniProt Q9H161 200-286)
# PAX4 [3] = molecular target: T1, PAX4 (Homo sapiens, UniProt O43316 9-242, R200K)
# T1 sequence: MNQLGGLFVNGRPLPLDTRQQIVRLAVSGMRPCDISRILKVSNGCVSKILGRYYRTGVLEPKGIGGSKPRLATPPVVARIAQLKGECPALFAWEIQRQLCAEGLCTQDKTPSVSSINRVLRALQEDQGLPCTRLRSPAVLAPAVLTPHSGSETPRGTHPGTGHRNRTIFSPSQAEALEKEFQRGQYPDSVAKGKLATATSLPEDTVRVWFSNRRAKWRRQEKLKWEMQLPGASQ
# PAX4 [4] = molecular target: T2, PAX4 (Homo sapiens, UniProt O43316 9-242)
# T2 sequence: T1 sequence with K192R
# ALX4 [5] = molecular target: ALX4 (Homo sapiens, UniProt Q9H161 200-286, Q225E)
# MSX2 [6] = molecular target: MSX2 (Homo sapiens, UniProt P35548 130-214, R199I)
# ALX1 [7] = molecular target: ALX1 (Homo sapiens, UniProt Q15699 118-204, L144V)
# ALX3 [8] = molecular target: ALX3 (Homo sapiens, UniProt O95076 139-225, N203Q)
# PAX4 [9] = molecular target: T3, PAX4 (Homo sapiens, UniProt O43316 9-242, R200Q)
# T3 sequence: T1 sequence with K192Q
# SHOX [10] = molecular target: SHOX (Homo sapiens, UniProt O15266 103-189, R173C)
# ALX1 [11] = molecular target: ALX1 (Homo sapiens, UniProt Q15699 118-204, L144R)
# PAX4 [12] = molecular target: T4, PAX4 (Homo sapiens, UniProt O43316 9-242, F177V)
# T4 sequence: T1 sequence with F169V, K192R
# MSX2 [13] = molecular target: MSX2 (Homo sapiens, UniProt P35548 130-214)
# ALX3 [14] = molecular target: ALX3 (Homo sapiens, UniProt O95076 139-225)
# PAX4 [15] = molecular target: T5, PAX4 (Homo sapiens, UniProt O43316 9-242, F177Y)
# T5 sequence: T1 sequence with F169Y, K192R
# PROP1 [16] = molecular target: PROP1 (Homo sapiens, UniProt O75360 56-141)
# PROP1 [17] = molecular target: PROP1 (Homo sapiens, UniProt O75360 56-141, R99H)
# ALX3 [18] = molecular target: ALX3 (Homo sapiens, UniProt O95076 139-225, L168Q)
# ALX3 [19] = molecular target: ALX3 (Homo sapiens, UniProt O95076 139-225, L168V)
# PROP1 [20] = molecular target: PROP1 (Homo sapiens, UniProt O75360 56-141, F88S)
# MSX2 [21] = molecular target: MSX2 (Homo sapiens, UniProt P35548 130-214, F161Y)
# PAX4 [22] = molecular target: T6, PAX4 (Homo sapiens, UniProt O43316 9-242, R227W)
# T6 sequence: T1 sequence with K192R, R219W
# ALX1 [23] = molecular target: ALX1 (Homo sapiens, UniProt Q15699 118-204)
# ALX3 [24] = molecular target: ALX3 (Homo sapiens, UniProt O95076 139-225, N203S)
# HOXB9 [25] = molecular target: HOXB9 (Homo sapiens, UniProt P17482 171-250)
# HOXB9 [26] = molecular target: HOXB9 (Homo sapiens, UniProt P17482 171-250, R186Q)
# HOXA7 [27] = molecular target: HOXA7 (Homo sapiens, UniProt P31268 116-202)
# HOXA7 [28] = molecular target: HOXA7 (Homo sapiens, UniProt P31268 116-202, W177C)
# HOXB6 [29] = molecular target: HOXB6 (Homo sapiens, UniProt P17509 132-218, K202E)
# HOXB6 [30] = molecular target: HOXB6 (Homo sapiens, UniProt P17509 132-218)
# Sequence of HOXB6 (Homo sapiens, UniProt P17509 132-218) (P17509 132-218): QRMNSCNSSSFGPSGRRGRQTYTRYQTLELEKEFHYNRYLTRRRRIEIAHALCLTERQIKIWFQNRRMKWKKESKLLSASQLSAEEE
# Sequence of SHOX (Homo sapiens, UniProt O15266 103-189, R173C) (O15266 103-189 R173C): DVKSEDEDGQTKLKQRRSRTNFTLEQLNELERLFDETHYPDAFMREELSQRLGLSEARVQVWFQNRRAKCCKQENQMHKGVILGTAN
# Sequence of SHOX (Homo sapiens, UniProt O15266 103-189) (O15266 103-189): as the sequence (O15266 103-189 R173C) above, with C71R counted along it
# Sequence of MSX2 (Homo sapiens, UniProt P35548 130-214, F161Y) (P35548 130-214 F161Y): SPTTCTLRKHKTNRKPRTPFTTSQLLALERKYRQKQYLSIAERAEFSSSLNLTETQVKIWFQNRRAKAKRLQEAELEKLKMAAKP
# Sequence of ALX3 (Homo sapiens, UniProt O95076 139-225, N203S) (O95076 139-225 N203S): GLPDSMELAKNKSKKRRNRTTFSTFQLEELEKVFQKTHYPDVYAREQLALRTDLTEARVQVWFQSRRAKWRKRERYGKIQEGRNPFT
# Sequence of MSX2 (Homo sapiens, UniProt P35548 130-214, R199I) (P35548 130-214 R199I): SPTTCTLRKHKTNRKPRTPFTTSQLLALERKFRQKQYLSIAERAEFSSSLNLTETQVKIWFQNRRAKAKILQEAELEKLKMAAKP
# Sequence of ALX3 (Homo sapiens, UniProt O95076 139-225, L168V) (O95076 139-225 L168V): as the sequence (O95076 139-225 N203S) above, with L30V, S65N counted along it
# Sequence of ALX3 (Homo sapiens, UniProt O95076 139-225, L168Q) (O95076 139-225 L168Q): as the sequence (O95076 139-225 N203S) above, with L30Q, S65N counted along it
# Sequence of ALX3 (Homo sapiens, UniProt O95076 139-225, N203Q) (O95076 139-225 N203Q): as the sequence (O95076 139-225 N203S) above, with S65Q counted along it
# Sequence of MSX2 (Homo sapiens, UniProt P35548 130-214) (P35548 130-214): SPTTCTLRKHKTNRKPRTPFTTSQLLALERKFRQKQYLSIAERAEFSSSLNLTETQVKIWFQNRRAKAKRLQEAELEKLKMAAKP
# Sequence of ALX3 (Homo sapiens, UniProt O95076 139-225) (O95076 139-225): as the sequence (O95076 139-225 N203S) above, with S65N counted along it
# Sequence of ALX4 (Homo sapiens, UniProt Q9H161 200-286) (Q9H161 200-286): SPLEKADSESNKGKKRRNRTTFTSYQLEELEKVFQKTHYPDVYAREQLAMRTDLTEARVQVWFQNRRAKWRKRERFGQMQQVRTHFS
# Sequence of ALX1 (Homo sapiens, UniProt Q15699 118-204) (Q15699 118-204): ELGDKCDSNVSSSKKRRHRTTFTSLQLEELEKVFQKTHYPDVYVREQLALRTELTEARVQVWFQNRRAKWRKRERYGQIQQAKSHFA
# Sequence of HOXB9 (Homo sapiens, UniProt P17482 171-250, R186Q) (P17482 171-250 R186Q): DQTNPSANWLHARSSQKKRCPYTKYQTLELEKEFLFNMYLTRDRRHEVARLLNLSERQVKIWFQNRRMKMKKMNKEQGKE
# Sequence of HOXB6 (Homo sapiens, UniProt P17509 132-218, K202E) (P17509 132-218 K202E): as the sequence (P17509 132-218) above, with K71E counted along it
# Sequence of PROP1 (Homo sapiens, UniProt O75360 56-141, R99H) (O75360 56-141 R99H): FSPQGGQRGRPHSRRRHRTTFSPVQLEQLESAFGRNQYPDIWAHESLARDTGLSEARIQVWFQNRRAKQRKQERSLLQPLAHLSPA
# Sequence of ALX4 (Homo sapiens, UniProt Q9H161 200-286, Q225E) (Q9H161 200-286 Q225E): as the sequence (Q9H161 200-286) above, with Q26E counted along it
# Sequence of HOXB9 (Homo sapiens, UniProt P17482 171-250) (P17482 171-250): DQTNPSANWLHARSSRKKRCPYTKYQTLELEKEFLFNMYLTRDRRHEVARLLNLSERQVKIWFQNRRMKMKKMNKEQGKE
# Sequence of HOXA7 (Homo sapiens, UniProt P31268 116-202, W177C) (P31268 116-202 W177C): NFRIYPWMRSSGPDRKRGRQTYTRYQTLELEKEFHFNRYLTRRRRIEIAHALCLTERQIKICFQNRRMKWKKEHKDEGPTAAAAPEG
# Sequence of ALX1 (Homo sapiens, UniProt Q15699 118-204, L144R) (Q15699 118-204 L144R): as the sequence (Q15699 118-204) above, with L27R counted along it
# Sequence of ALX1 (Homo sapiens, UniProt Q15699 118-204, L144V) (Q15699 118-204 L144V): as the sequence (Q15699 118-204) above, with L27V counted along it
# Sequence of HOXA7 (Homo sapiens, UniProt P31268 116-202) (P31268 116-202): as the sequence (P31268 116-202 W177C) above, with C62W counted along it
# Sequence of PROP1 (Homo sapiens, UniProt O75360 56-141) (O75360 56-141): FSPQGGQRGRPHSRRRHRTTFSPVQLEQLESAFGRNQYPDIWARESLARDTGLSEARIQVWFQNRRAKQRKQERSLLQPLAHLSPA
# Sequence of PROP1 (Homo sapiens, UniProt O75360 56-141, F88S) (O75360 56-141 F88S): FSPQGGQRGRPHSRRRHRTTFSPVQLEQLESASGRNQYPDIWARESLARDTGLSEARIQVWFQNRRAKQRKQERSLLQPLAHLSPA
sequence,measurement,setting,value
CAAATTAG,binding signal,SHOX [1],"11.8 upbm affinity estimate (log intensity, higher = more binding, comparable within an allelic series)"
same,binding signal,ALX4 [2],"13.6 upbm affinity estimate (log intensity, higher = more binding, comparable within an allelic series)"
same,binding signal,PAX4 [3],"11.8 upbm affinity estimate (log intensity, higher = more binding, comparable within an allelic series)"
same,binding signal,PAX4 [4],"12.4 upbm affinity estimate (log intensity, higher = more binding, comparable within an allelic series)"
same,binding signal,ALX4 [5],"12.4 upbm affinity estimate (log intensity, higher = more binding, comparable within an allelic series)"
same,binding signal,MSX2 [6],"12.1 upbm affinity estimate (log intensity, higher = more binding, comparable within an allelic series)"
same,binding signal,ALX1 [7],"11.3 upbm affinity estimate (log intensity, higher = more binding, comparable within an allelic series)"
same,binding signal,ALX3 [8],"8.31 upbm affinity estimate (log intensity, higher = more binding, comparable within an allelic series)"
same,binding signal,PAX4 [9],"12.3 upbm affinity estimate (log intensity, higher = more binding, comparable within an allelic series)"
same,binding signal,SHOX [10],"9.26 upbm affinity estimate (log intensity, higher = more binding, comparable within an allelic series)"
same,binding signal,ALX1 [11],"10.9 upbm affinity estimate (log intensity, higher = more binding, comparable within an allelic series)"
same,binding signal,PAX4 [12],"10.4 upbm affinity estimate (log intensity, higher = more binding, comparable within an allelic series)"
same,binding signal,MSX2 [13],"13.3 upbm affinity estimate (log intensity, higher = more binding, comparable within an allelic series)"
same,binding signal,ALX3 [14],"12.2 upbm affinity estimate (log intensity, higher = more binding, comparable within an allelic series)"
same,binding signal,PAX4 [15],"11 upbm affinity estimate (log intensity, higher = more binding, comparable within an allelic series)"
same,binding signal,PROP1 [16],"11.1 upbm affinity estimate (log intensity, higher = more binding, comparable within an allelic series)"
same,binding signal,PROP1 [17],"10.7 upbm affinity estimate (log intensity, higher = more binding, comparable within an allelic series)"
same,binding signal,ALX3 [18],"10.1 upbm affinity estimate (log intensity, higher = more binding, comparable within an allelic series)"
same,binding signal,ALX3 [19],"9.51 upbm affinity estimate (log intensity, higher = more binding, comparable within an allelic series)"
same,binding signal,PROP1 [20],"7.47 upbm affinity estimate (log intensity, higher = more binding, comparable within an allelic series)"
same,binding signal,MSX2 [21],"12.9 upbm affinity estimate (log intensity, higher = more binding, comparable within an allelic series)"
same,binding signal,PAX4 [22],"11 upbm affinity estimate (log intensity, higher = more binding, comparable within an allelic series)"
same,binding signal,ALX1 [23],"12.1 upbm affinity estimate (log intensity, higher = more binding, comparable within an allelic series)"
same,binding signal,ALX3 [24],"8.39 upbm affinity estimate (log intensity, higher = more binding, comparable within an allelic series)"
AATTAGGA,binding signal,SHOX [1],"11.4 upbm affinity estimate (log intensity, higher = more binding, comparable within an allelic series)"
same,binding signal,HOXB9 [25],"10.3 upbm affinity estimate (log intensity, higher = more binding, comparable within an allelic series)"
same,binding signal,SHOX [10],"9.06 upbm affinity estimate (log intensity, higher = more binding, comparable within an allelic series)"
same,binding signal,HOXB9 [26],"10.2 upbm affinity estimate (log intensity, higher = more binding, comparable within an allelic series)"
TAACAATA,binding signal,SHOX [1],"8.71 upbm affinity estimate (log intensity, higher = more binding, comparable within an allelic series)"
same,binding signal,HOXA7 [27],"9.77 upbm affinity estimate (log intensity, higher = more binding, comparable within an allelic series)"
same,binding signal,HOXA7 [28],"8.92 upbm affinity estimate (log intensity, higher = more binding, comparable within an allelic series)"
CAAGCTTG,binding signal,SHOX [1],"7.28 upbm affinity estimate (log intensity, higher = more binding, comparable within an allelic series)"
same,binding signal,MSX2 [6],"9.71 upbm affinity estimate (log intensity, higher = more binding, comparable within an allelic series)"
same,binding signal,SHOX [10],"7.33 upbm affinity estimate (log intensity, higher = more binding, comparable within an allelic series)"
same,binding signal,MSX2 [13],"9.69 upbm affinity estimate (log intensity, higher = more binding, comparable within an allelic series)"
same,binding signal,MSX2 [21],"9.69 upbm affinity estimate (log intensity, higher = more binding, comparable within an allelic series)"
CCAGCTCC,binding signal,SHOX [1],"7.19 upbm affinity estimate (log intensity, higher = more binding, comparable within an allelic series)"
same,binding signal,HOXB6 [29],"8.94 upbm affinity estimate (log intensity, higher = more binding, comparable within an allelic series)"
same,binding signal,ALX3 [8],"7.65 upbm affinity estimate (log intensity, higher = more binding, comparable within an allelic series)"
same,binding signal,SHOX [10],"7.18 upbm affinity estimate (log intensity, higher = more binding, comparable within an allelic series)"
same,binding signal,ALX3 [14],"7.54 upbm affinity estimate (log intensity, higher = more binding, comparable within an allelic series)"
same,binding signal,ALX3 [18],"7.75 upbm affinity estimate (log intensity, higher = more binding, comparable within an allelic series)"
same,binding signal,ALX3 [19],"7.76 upbm affinity estimate (log intensity, higher = more binding, comparable within an allelic series)"
same,binding signal,ALX3 [24],"7.69 upbm affinity estimate (log intensity, higher = more binding, comparable within an allelic series)"
same,binding signal,HOXB6 [30],"8.78 upbm affinity estimate (log intensity, higher = more binding, comparable within an allelic series)"
